Source: PubChem BioAssay (NCATS)
Records with an inconclusive call do not appear. The source made the active and inactive calls. Unless noted, the call rests on the fitted dose curve; in most records, active means well fitted curve in the direction sought with a large enough effect; inconclusive means small, poorly fitted or top-dose-only effect, or another doubt; inactive means no such curve, though single readings can be large; an effect the other way counts as inactive or inconclusive.

Tests used:
[1] = qHTS for Inhibitors of Plasmodium falciparum (GB4) proliferation (AID 504315); further: nearly all actives have a fitted effect of over 50% in size
Summary of the method: (§1)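 Erythrocytes infected with P. falciparum line (0.3% parasitemia, 2.5% hematocrit final) incubated with compounds 72 h at 37 °C, 5% CO2; SYBR Green lysis buffer added, fluorescence read next day. Normalized to 0.29 uM artemisinin and DMSO.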

[2] = qHTS for Inhibitors of Plasmodium falciparum (HB3) proliferation (AID 504318); further: nearly all actives have a fitted effect of over 60% in size
Summary of the method: as §1

[3] = qHTS for Inhibitors of Plasmodium falciparum (CP250) proliferation (AID 504320)
Summary of the method: as §1

[4] = target: Atrial natriuretic peptide receptor 1 (Homo sapiens) (UniProt P16066); assay: Natriuretic polypeptide receptor (hNpr1) antagonism - Pilot CMLD screen (AID 1347052; calls by dose curve;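 further: HEK293 cells with hNpr1 stimulated by hNppA peptide at 0.1 nM; cGMP level read as GloSensor luciferase luminescence after agonist stimulation; series mostly up to about 9.2 µM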)
Atrial natriuretic peptide receptor 1 (Homo sapiens), sequence (P16066 whole entry, looked up): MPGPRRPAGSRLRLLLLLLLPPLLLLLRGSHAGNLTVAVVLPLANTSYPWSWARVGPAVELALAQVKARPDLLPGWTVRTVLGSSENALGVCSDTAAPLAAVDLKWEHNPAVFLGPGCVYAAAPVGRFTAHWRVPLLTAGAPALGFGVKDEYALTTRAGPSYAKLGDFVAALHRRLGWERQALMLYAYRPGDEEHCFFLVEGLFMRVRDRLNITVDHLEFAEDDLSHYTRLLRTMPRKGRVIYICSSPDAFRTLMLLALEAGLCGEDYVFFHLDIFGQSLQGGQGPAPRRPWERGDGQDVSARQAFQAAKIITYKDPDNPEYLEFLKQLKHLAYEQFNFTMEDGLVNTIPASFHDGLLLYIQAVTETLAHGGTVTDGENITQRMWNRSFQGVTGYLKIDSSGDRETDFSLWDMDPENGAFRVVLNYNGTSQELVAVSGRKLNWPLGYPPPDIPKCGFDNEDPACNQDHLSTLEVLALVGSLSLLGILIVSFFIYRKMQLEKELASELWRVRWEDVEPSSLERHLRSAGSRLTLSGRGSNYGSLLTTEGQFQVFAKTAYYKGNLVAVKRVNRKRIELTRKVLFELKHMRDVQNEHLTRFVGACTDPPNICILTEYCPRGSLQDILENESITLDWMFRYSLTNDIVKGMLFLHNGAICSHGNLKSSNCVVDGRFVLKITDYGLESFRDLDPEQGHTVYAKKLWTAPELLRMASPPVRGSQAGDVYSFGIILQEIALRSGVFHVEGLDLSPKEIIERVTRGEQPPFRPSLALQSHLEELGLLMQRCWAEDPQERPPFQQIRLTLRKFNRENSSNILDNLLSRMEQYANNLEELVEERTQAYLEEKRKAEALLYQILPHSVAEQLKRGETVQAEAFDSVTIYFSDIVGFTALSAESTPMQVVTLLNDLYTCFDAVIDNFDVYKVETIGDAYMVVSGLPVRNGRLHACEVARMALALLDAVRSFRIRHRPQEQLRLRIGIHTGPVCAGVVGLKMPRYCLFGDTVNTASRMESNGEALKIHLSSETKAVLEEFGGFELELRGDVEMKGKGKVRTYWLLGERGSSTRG

Measured: Potency

COc1cc(C(CC2=CCCCC2)NC(=O)C(F)(F)F)cc(OC)c1OC (stereo not given)
inactive: all assays above

O=C(NC(CC1=CCCCC1)c1ccc2ccccc2c1)C(F)(F)F (stereo not given)
inactive: all assays above

CC1=CC[C@@H](COc2ccccc2)O[C@@]2(C1)C(=O)N(Cc1ccc(F)cc1)c1ccccc12
inactive: [1] | [3] | [4]

COCC=CC1=CC2=CC(=O)C(C)(OC(=O)c3cnc4ccccc4n3)C(=O)C2=CN1CCc1c[nH]c2ccccc12 (stereo not given)
inactive: all assays above

COC(=O)C1=C(C(=O)OC)[C@@H]2N(C)c3ccc(OC)cc3[C@@]23C[C@@H](C(=O)OC)N(C(=O)N2CCNC2=O)C3=N1
inactive: [1] | [3] | [4]

COC(=O)[C@@]1(C=C[C@@H](C)[C@H](OC)c2ccccc2Br)[C@@H]2OCCC[C@@H]21
inactive: all assays above

CC1=CC[C@@H](COc2ccccc2)O[C@@]2(C1)C(=O)N(CC1CC1)c1ccccc12
inactive: [1] | [3] | [4]
